The results in this text go back to PubChem BioAssay (NCATS).

A short description of test [1]: P-glycoprotein substrates identified in KB-3-1 adenocarcinoma cell line, qHTS therapeutic library screen (AID 1346986). Further: nearly all actives have a fitted effect of over 60% in size. In short, it runs like this:
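In 1536-well format, 500 cells/well received pinned compound titrations and were incubated 72 h, 5% CO2. Viability was read by CellTiter-Glo; cytotoxic if AC50 < 10 uM and efficacy >50%.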

A short description of test [2]: P-glycoprotein substrates identified in KB-8-5-11 adenocarcinoma cell line, qHTS therapeutic library screen (AID 1346987). Further: nearly all actives have a fitted effect of over 65% in size. In short, it runs like this:
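Luminescence from CellTiter-Glo, read 5 min after addition, quantified survival of KB-8-5-11 (P-gp-overexpressing) cells exposed to compounds for 72 h. AC50 was derived from concentration-response curves.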
(In general: In qHTS, concentration-response curves come from the screen itself.)

Structures are written as SMILES. Records with an inconclusive call do not appear. Entries that show only a call come without a potency. Activity calls are given as the source filed them. The call rests on the fitted dose curve; in most records, active means well fitted curve in the direction sought with a large enough effect; inconclusive means small, poorly fitted or top-dose-only effect, or another doubt; inactive means no such curve, though single readings can be large; an effect the other way counts as inactive or inconclusive.

As to `COc1cc(OC)cc(-c2ccc3c(-c4ccc(F)cc4)[nH]nc3n2)c1`, the Potency result in test [1] was “inactive”.

With `C/C=C(\C)C(=O)OCC1OC(OCC2OC(OC3(CO)OC(CO)C(O)C3O)C(O)C(O)C2O)C(O)C(O)C1O` (stereo not drawn), the Potency result in test [1] and in test [2] was “inactive” in each case.

`O=C(/C=C/c1ccc(O)cc1)OC[C@@]1(O)C=C[C@@H]2C(C(=O)O)=CO[C@@H](O[C@@H]3O[C@H](CO)[C@@H](O)[C@H](O)[C@H]3O)[C@@H]21`: the Potency result in test [1] was “inactive”.

With `C=C1C[C@H](O)[C@@H](O)[C@@]2(C)C1[C@@H](O)[C@H]1OC(=O)C3[C@@H](C)[C@@H](O)[C@H](O)C2[C@]31C` (stereo partly drawn), the Potency entry in test [1] and in test [2] was “inactive” in each case.

Take `COc1c2cc(c(O[C@@H]3O[C@H](CO)[C@@H](O)[C@H](O)[C@H]3O)c1OC)CCCCC(O)CCc1ccc(O)c-2c1` (stereo partly drawn): the Potency entry in test [1] was “inactive”.

In the case of `CCN1CCN(C(=O)N[C@@H](C(=O)N[C@@H]2C(=O)N3[C@@H]2SC(C)(C)[C@@H]3C(=O)O)c2ccccc2)C(=O)C1=O`, the Potency result in test [1] and in test [2] was “inactive” throughout.

Regarding `CCC(C)(C)C1CCc2c(sc(NC(=O)c3ccc(Br)cc3)c2C#N)C1` (stereo not drawn), the Potency entry in test [1] and in test [2] was “inactive” throughout.

As for `Cc1occc(=O)c1O[C@@H]1O[C@H](CO[C@@H]2OC[C@](O)(CO)[C@H]2O)[C@@H](O)[C@H](O)[C@H]1O`, the Potency entry in test [1] and in test [2] was “inactive” in each case.

For the molecule `N=C(N)c1ccc2nc(-c3cc(CC(=O)NC(CC(=O)O)C(=O)O)cc(-c4cc(S(N)(=O)=O)ccc4O)c3O)[nH]c2c1` (stereo not drawn), the Potency result in test [1] and in test [2] was “inactive” throughout.

`Cc1nnc(-c2ccc3occ(-c4ccc(S(C)=O)cc4)c3c2)o1` (stereo not drawn): in test [1], the Potency entry is “inactive”.

Take `COc1c(-c2ccc(O)cc2)cc(OC)c2c1oc1cc(O)c(OC3OC(CO)C(O)C3O)cc12` (stereo not drawn): the Potency result in test [1] and in test [2] was “inactive” in each case.
